Bioassay records deposited in PubChem BioAssay by NMMLSC.
Compounds with a hit are over-represented: about 2.5% of the library has one in this group of screens.
GRK2 aptamer HTS: blocks RNA aptamer binding to human GRK2 | 0.59% of 330,000 active | inhibition of aptamer binding, % at 10 µM | P25098 | bead flow cytometry, FAM-aptamer displacement from GRK2;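 active = inhibition of aptamer binding above 40%, roughly 3 SD of noise, on plates passing a quality check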;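 also: median bead fluorescence of bound FAM aptamer so fluorescent compounds give negative values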
MEKK2 WT-MEK5: raises or lowers MEK5 binding to wildtype human MEKK2 PB1 domain; Q9Y2U5; bead flow cytometry, Alexa488-MEK5 binding to MEKK2 WT; actives lie on both sides; binding response (% of control), % at 10 µM; 1.1% of 290,000 active; AID 1531; in the data active = binding response below about 67% or above about 130%
MEKK3 PB1 HTS: MEKK3-MEK5 PB1 interaction, increase or decrease; Q99759; bead-based flow cytometry, Alexa488-MEK5 binding to MEKK3; actives lie on both sides; 0 = blocked by unlabeled MEK5, 100 = vehicle; binding response (% of control), % at 10 µM; 1.4% of 290,000 active; AID 1529;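 active = binding response more than 3 SD above or below the average of its plate-row segment, actives on both sides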;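 also: Alexa488 bead fluorescence after subtracting the streptavidin-only scavenger bead signal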
Target sequence (Q99759 whole entry, looked up): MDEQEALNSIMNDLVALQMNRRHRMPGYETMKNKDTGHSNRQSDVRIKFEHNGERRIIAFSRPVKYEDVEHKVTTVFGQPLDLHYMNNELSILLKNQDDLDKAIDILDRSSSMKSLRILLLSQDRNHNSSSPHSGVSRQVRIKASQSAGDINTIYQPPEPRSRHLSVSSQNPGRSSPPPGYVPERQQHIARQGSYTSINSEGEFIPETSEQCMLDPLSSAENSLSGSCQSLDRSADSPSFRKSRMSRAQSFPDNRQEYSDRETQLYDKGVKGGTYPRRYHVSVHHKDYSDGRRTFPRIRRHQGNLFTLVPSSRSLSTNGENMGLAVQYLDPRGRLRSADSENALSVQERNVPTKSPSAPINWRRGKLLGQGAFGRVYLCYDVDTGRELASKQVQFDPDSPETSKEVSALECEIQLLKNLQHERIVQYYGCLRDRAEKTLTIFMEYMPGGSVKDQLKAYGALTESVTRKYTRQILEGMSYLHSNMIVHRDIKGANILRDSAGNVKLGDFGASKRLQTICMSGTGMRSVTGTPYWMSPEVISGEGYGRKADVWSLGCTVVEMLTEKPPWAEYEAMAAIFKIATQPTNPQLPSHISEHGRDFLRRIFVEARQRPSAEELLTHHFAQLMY
MEKK2 mut-MEK5: signal of MEK5 binding to mutant human MEKK2 PB1 domain | bead flow cytometry, Alexa488-MEK5 binding to MEKK2 mutant | AID 1530 | 0.35% of 290,000 active | percent response, % at 10 µM; in the data active = percent response above about 24%, passing the limit was not always enough
MEKK2wt confirm: raises or lowers MEK5 binding to wildtype human MEKK2, retest | shares compounds with MEKK3 PB1 HTS | bead flow cytometry, Alexa488-MEK5 binding to MEKK2 WT; actives lie on both sides | binding response (% of control), % at 10 µM | 2.4% of 5,900 active | AID 1892; in the data active = binding response below about 16% or above about 210%; inactive = in between
MEKK2mut-MEK5: signal of MEK5 binding to mutant human MEKK2, retest; shares compounds with MEKK3 PB1 HTS; percent response, % at 10 µM; bead flow cytometry, Alexa488-MEK5 binding to MEKK2 mutant; AID 1893; 2% of 5,900 active; in the data active = percent response mostly above about 71%, no sharp cut-off; inactive = mostly below about 38%;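 also: higher means compound restores mutant binding toward wildtype level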
MEKK3 confirm: confirmation of inhibitors of MEK5 binding to human MEKK3 | bead flow cytometry, Alexa488-MEK5 binding to MEKK3; stronger effect = lower value | binding response (% of control), % at 10 µM | 1.8% of 5,900 active | AID 1894 | shares compounds with MEKK3 PB1 HTS;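 active = binding response below 72% of control, or above a set upper limit, though filed actives all read lower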
A number is an active result; - = inactive; . = no result shown; [ ] = remark or other dose.

SMILES	GRK2 aptamer HTS	MEKK2 WT-MEK5	MEKK3 PB1 HTS	MEKK2 mut-MEK5	MEKK2wt confirm	MEKK2mut-MEK5	MEKK3 confirm
Cc1ccccc1N(C(=O)CS(=O)CC(=O)Nc1ccc(F)cc1)C(C)C(=O)NC(C)(C)C (stereo not given)	-	-	-	-	.	.	.
C=CCS/C(N)=N\N=C\c1c(O)ccc2ccccc12	-	-	139	-	-	-	-
CC(C)(C)CN1CCC(Oc2cccc(C(=O)N3CCC[C@H]3CO)c2)CC1	-	-	-	-	.	.	.
NC1=NC[C@H](c2ccccc2)N1CCCCC1CCCCC1	-	146.0	-	-	-	-	-
CC(=O)c1cccc(NC(=O)CCCCCn2nnc3ccccc3c2=O)c1	-	-	-	-	.	.	.
CCOC(=O)NC(NCCc1ccccc1)(C(F)(F)F)C(F)(F)F	-	-	-	-	.	.	.
O=S(=O)(c1ccc(S(=O)(=O)N(Cc2cccs2)CC2CCCO2)cc1)N1CCCCC1 (stereo not given)	-	-	-	-	.	.	.
CSCC(CO)NS(=O)(=O)c1ccc(C)cc1 (stereo not given)	-	-	-	-	.	.	.
CCN1CCN(Cc2ccc(NC(=O)c3cc(NC(=O)c4nccnc4N)cc(OC)c3)cc2C(F)(F)F)CC1	-	164.0	123.0	-	-	-	-
CC(C)C(C(=O)Nc1ccc(N2CCOCC2)cc1)N1C(=O)c2ccccc2C1=O (stereo not given)	-	-2.0[inhibitor]	2.0[inhibitor]	-	-	-	-
Cc1ccccc1OCCn1cc(/C=C(\C#N)C(=O)NCc2ccco2)c2ccccc21	-	-	75.0[inhibitor]	-	-	-	-
O=c1c2cc(Br)ccc2nc2n1CCCCC2	-	-	-	-	.	.	.
CCc1ccc(NC(=O)C2CCCN2S(=O)(=O)c2ccc3c(c2)n(C)c(=O)c(=O)n3C)cc1 (stereo not given)	-	-	68[inhibitor]	-	-	-	-
COc1ccc(/C=C2\CCCc3c2nc2ccccc2c3C(=O)O)cc1OC	-	-	-	-	.	.	.
CC1=Nc2ccccc2/C1=C\c1nc(-c2ccc(F)cc2)oc1O	-	7.0	9.0[inhibitor]	-	-	-	-
CC1CCCC(NC(=O)Cc2ccc(Br)cc2)C1C (stereo not given)	-	-	131	-	-	-	-
COc1ccc2c(c1)c(C(=O)N/N=C/c1ccc(OC)c(OC)c1)c(C)n2C	-	-	152	-	-	-	-
O=C(NCc1ccco1)c1ccc(=O)[nH]n1	-	-	82[inhibitor]	-	-	-	-
CC(C)Cn1c(O)c(/C=C2\C=NN=C2c2ccccc2)sc1=S	-	-	133	-	-	-	-
CN(CC(=O)NCc1ccncc1)S(=O)(=O)c1ccc2ccccc2c1	-	-	129	-	-	-	-
CC(C)c1ccc(N2C(=O)CC(Sc3ncn[nH]3)C2=O)cc1 (stereo not given)	-	-	-	-	.	.	.
Nc1ccc2nc(SCC(=O)Nc3ccc(N4CCOCC4)c(Cl)c3)sc2c1	-	-	135	-	-	-	-
CS(=O)(=O)N(CCCC(=O)N1CCCCCC1)c1cccc(Cl)c1	-	-	-	37.0	-	-	-
O=c1c2cc(N3CCOCC3)ccc2[nH]c(=S)n1CCCN1CCCCCC1	-	148	-	-	-	-	-
Cc1c(C(=O)N/N=C/c2ccc(O)c(Br)c2)sc(N)c1C#N	-	-	132	-	-	-	-
SMILES	GRK2 aptamer HTS	MEKK2 WT-MEK5	MEKK3 PB1 HTS	MEKK2 mut-MEK5	MEKK2wt confirm	MEKK2mut-MEK5	MEKK3 confirm
Cn1c(=O)oc2cc(S(=O)(=O)N3CCN(c4ccccc4)CC3)ccc21	-	-	-	-	.	.	.
CCOc1ccc(Cn2nnc(-c3ccc(S(C)(=O)=O)cc3)n2)cc1OCC	-	.	.	.	.	.	.
Cn1c(=O)c2c(nc(SCC(=O)NCc3ccc4c(c3)OCO4)n2Cc2ccc(F)cc2)n(C)c1=O	-	-	-	-	.	.	.
O=C(Nc1cccc(-c2csc(Nc3ccc(Cl)cc3)n2)c1)c1cccc(C(F)(F)F)c1	-	-	123.0	-	-	-	-
CCNc1oc(/C=C/c2ccc(OCC)cc2)nc1C#N	-	-	-	-	.	.	.
Cc1ccc(NC(=O)Nc2ccc3c(c2)nc(C)n3C)cc1	-	-	-	-	.	.	.
CS(=O)(=O)N1CCc2cc(C(=O)N3CCCC3)ccc21	-	-	132	-	-	-	-
Cc1ccccc1NC(=O)C1(NC(=O)c2cccc(N3C(=O)CSC3c3ccccc3)c2)CCCCC1 (stereo not given)	-	-	122	-	-	-	-
O=C(O)C1Nc2ccc(C(F)(F)F)cc2C2OCCC12 (stereo not given)	.	-	78[inhibitor]	-	-	-	-
Cc1ccc(/C=C/C(=O)CCC(=O)O)cc1	-	-	-	-	.	.	.
Nc1nc2c(F)cccc2s1	-	-	133.0	-	-	-	-
O=c1[nH]c(=S)[nH]c2c1C(c1cc([N+](=O)[O-])c(N3CCOCC3)cc1N1CCOCC1)O2 (stereo not given)	-	-	142.0	-	-	-	-
O=[N+]([O-])c1ccccc1-c1ccc(/C=N/n2cnnc2)o1	-	-	-	-	.	.	.
COc1ccccc1NC(=O)CN1CCN(CC(=O)Nc2ccc3c(c2)OCCO3)CC1	-	-	-	24.0	-	-	-
N#Cc1ccc(NC(=O)CNc2cc(S(=O)(=O)N3CCOCC3)ccc2NCC2CCCO2)cc1 (stereo not given)	-	7.0[inhibitor]	5.0[inhibitor]	-	-	-	-
COC(=O)c1c(NC(=O)c2ccc(OC(C)C)cc2)sc2c1CC(C)(C)NC2(C)C	-	173	-	-	-	-	-
Cc1cccc(N(CC(=O)NC2CCCC2)C(=O)CNC(=O)c2ccco2)c1C	-	-	-	-	.	.	.
CCOc1ccc(NC(=O)COc2nsnc2N2CCCCC2)cc1	-	-	-	-	.	.	.
Cc1oc(-c2ccc(Cl)cc2)nc1CN1CCCC(C(=O)NCCCN2CCOCC2)C1 (stereo not given)	-	.	.	.	.	.	.
O=C(CN1CCCN(S(=O)(=O)c2ccc(Br)cc2)CC1)Nc1ccc2c(c1)OCO2	.	0.0[inhibitor]	1.0[inhibitor]	-	-	-	-
COc1ccccc1CNC(=O)CS(=O)(=O)c1ccc(C)cc1	-	-	-	-	.	.	.
COc1ccc(CCNC(=O)CCn2c(=O)c3cccn3c3ccc(F)cc32)c(OC)c1OC	-	-	-	-	.	.	.
C=CCN1c2ccccc2[C@]23C[C@@H](C(=O)OC)N=C2NC(C(=O)OC)=C(C(=O)OC)[C@H]13	-	150	-	-	-	-	-
CCC1=Nc2cc(C(=O)NCCCOC(C)C)ccc2Sc2ccccc21	-	-	128.0	-	-	-	-
COc1ccccc1C1CC(=O)NC(C)=C1C(=O)OC(C)C (stereo not given)	-	-	49.0[inhibitor]	-	-	-	-
CNC(=O)c1ccc(-c2sc3nc(N4CCOCC4)c4c(c3c2N)CC(C)(C)OC4)o1	-	-	-	-	.	.	.
Cc1[nH]c2ccccc2c1/C=N/NC(=O)c1cccs1	-	-	-	128	-	-	-
